# Several values for one entry are separate records, joined by “and”; a condition that tells them apart may be missing. Equal entries are not always repeated. Structures can show the parent of a compound that is named as a salt. Unmarked numbers belong to inactive results.
# System: Plasmodium falciparum NF54/iGP1_RE9H ulg8 stage V gametocytes
# Assay: gametocyte viability (luciferase signal relative to DMSO control) (% of DMSO control); higher = less gametocytocidal activity, active = 50 or less
# Conditions: exposure time: 72 h
# Outline: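 Stage V gametocytes of the NF54/iGP1_RE9Hulg8 line (day 12; ~2.5% gametocytemia, 3% hematocrit), in medium containing 0.5% Albumax II, were dispensed into 96-well plates with compounds spotted in nanolitre volumes from 10 mM DMSO stocks, for final concentrations of 10 µM or 1 µM in a single well each. After 72 h at 37 °C, 90 µl from each well was combined with 10 µl D-luciferin (30 mg/ml), and luminescence was measured on an IVIS Lumina II. Viability was expressed against the mean of the DMSO vehicle wells on the same plate.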
SMILES,gametocyte viability (concentration: 1 µM),gametocyte viability (concentration: 10 µM)
O=c1cc(N2CCOCC2)oc2c(-c3cccc4c3sc3ccccc34)cccc12,106,105
Cc1ccc(NC(=O)c2ccc(CN3CCN(C)CC3)cc2)cc1Nc1nccc(-c2cccnc2)n1 [Imatinib Mesylate],108,111
O=C(O)c1ccc(Nc2ncc3c(n2)-c2ccc(Cl)cc2C(c2c(F)cccc2F)=NC3)cc1,102,103
CS(=O)(=O)N1CCN(Cc2cc3nc(-c4cccc5[nH]ncc45)nc(N4CCOCC4)c3s2)CC1,97.2,108
CNC(=O)CN1CCC(Oc2cc3c(Nc4cccc(Cl)c4F)ncnc3cc2OC)CC1,103,106
COc1cc2nccc(Oc3ccc(NC(=O)C4(C(=O)Nc5ccc(F)cc5)CC4)cc3)c2cc1OC [XL-184 free base (Cabozantinib)],100,83.1
N#C/C(=C\c1ccc(O)c(O)c1)C(=O)NCc1ccccc1,98.4,95.8
c1ccc2c(-c3cnn4cc(-c5ccc(N6CCNCC6)cc5)cnc34)ccnc2c1,106,73.3
O=C1NC(=O)/C(=C/c2ccc(-c3ccc(F)cc3O)o2)S1,100,110
COc1ncc(-c2ccc3nccc(-c4ccnnc4)c3c2)cc1NS(=O)(=O)c1ccc(F)cc1F,100,103
COc1ccc2c3n(c(=NC(=O)c4cccnc4)nc2c1OC)CCN3,94.4,101
Cc1ncc(-c2ccnc(Nc3ccc(S(C)(=O)=O)cc3)n2)n1C(C)C,115,119
O=C(NC1CCNCC1)c1n[nH]cc1NC(=O)c1c(Cl)cccc1Cl,99.2,69.7
Nc1nc(N)c2nc(-c3cccc(O)c3)c(-c3cccc(O)c3)nc2n1,110,109
CCOc1cc2ncc(C#N)c(Nc3ccc(OCc4ccccn4)c(Cl)c3)c2cc1NC(=O)/C=C/CN(C)C [Neratinib (HKI-272)],103,104
CCOc1ccn(-c2ccc(F)cc2)c(=O)c1C(=O)Nc1ccc(Oc2ccnc(N)c2Cl)c(F)c1,95.8,92.2
N#CC(=C(/N)Sc1ccccc1N)/C(C#N)=C(/N)Sc1ccccc1N,100,103
CC[C@H](CO)Nc1nc(NCc2ccccc2)c2ncn(C(C)C)c2n1 [Roscovitine],107,105
CC(=O)Nc1nc(C)c(-c2ccc(Cl)c(S(=O)(=O)NCCO)c2)s1,81.5,13.6 (active)
CN(c1ncccc1CNc1nc(Nc2ccc3c(c2)CC(=O)N3)ncc1C(F)(F)F)S(C)(=O)=O,117,112
O=c1cc(N2CCOCC2)oc2c(-c3ccccc3)cccc12,105 and 79.5,103 and 92
COc1cc2ncnc(Nc3cccc(Br)c3)c2cc1OC,95.6,114
CO[C@H]1C[C@@H]2CC[C@@H](C)[C@@](O)(O2)C(=O)C(=O)N2CCCC[C@H]2C(=O)O[C@H]([C@H](C)C[C@@H]2CC[C@@H](O)[C@H](OC)C2)CC(=O)[C@H](C)/C=C(\C)[C@@H](O)[C@@H](OC)C(=O)[C@H](C)C[C@H](C)/C=C/C=C/C=C/1C [Rapamycin (Sirolimus)],99.3,79.7
CNC(=O)c1ccccc1Sc1ccc2c(/C=C/c3ccccn3)n[nH]c2c1 [Axitinib],103,98.8
CC(C)n1nc(-c2cc3cc(O)ccc3[nH]2)c2c(N)ncnc21,105,103
Oc1cc(O)cc(/C=C/c2ccc(O)c(O)c2)c1 [Piceatannol],70.4,38.4 (active)
CC(C)(C)n1nc(-c2ccc(Cl)cc2)c2c(N)ncnc21,97,99.4
Nc1cc(C(F)(F)F)c(-c2cc(N3CCOCC3)nc(N3CCOCC3)n2)cn1,107,98.6
Cc1[nH]c(/C=C2\C(=O)Nc3ccccc32)c(C)c1CCC(=O)O,96.9,105

# From the supplement of paper PMC12297408
